Measured values reported in PubChem BioAssay.
Calls of active or inactive are those of the source.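 Rule for the calls, unless noted: active = visual image review flags a hit and inhibition of aggregation exceeds 20%; inconclusive = visual hit but inhibition at or below 20%; inactive = no hit on visual image review.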

Key:
[1] = inhibitors of TNFa-induced NFkB p65 translocation, primary screen, imaging, HUVEC, MLSMR starter and 10KST1 sets (AID 438;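 active = inhibition above 20% together with a positive visual image hit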;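 note: compound added about 3h40 before a 20 min TNFalpha stimulation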;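 for inhibition: signal is the nuclear over cytoplasmic p65 intensity ratio per well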); conditions: HUVEC TNFa-induced p65 nuclear translocation; cell count: measured here: nuclei count (cytotoxicity indicator), at 2.08 µM; inhibition: at 2 µM, stronger effect = higher value, 0% TNFa-plus-vehicle, 100% no-TNFa wells
[2] = inhibitors of mutant huntingtin aggregation, primary screen, imaging, exon1htt(103Q)mCFP cells, high-content imaging (AID 483); conditions: exon1htt(103Q)mCFP cell line, aggregate imaging, at 2 µM; inhibition of aggregation: stronger effect = higher value; nuclei count: measured here: cell count, toxicity;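 note: compound exposure lasted 3 days before fixation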;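 for nuclei count: percent of the per-plate median nuclei count of sample wells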
[3] = inhibitors of E-selectin induction by TNFa, primary screen, imaging, HUVEC, immunofluorescence, MLSMR starter and 10KST1 sets (AID 487;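 active = visually confirmed hit in the image check and inhibition above 20%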;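 for inhibition: signal is fraction of cell area covered by stained E-selectin grains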;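 for nuclei count: 100% = median nuclei count of all wells on the same plate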); conditions: HUVEC TNFalpha-induced E-selectin immunofluorescence imaging, at 2 µM; inhibition: stronger effect = higher value; nuclei count: measured here: cell number, toxicity
[4] = molecular target: Voltage-gated potassium channel subunit beta-2 (Rattus norvegicus) (UniProt P62483); assay: KvBeta enzyme negative modulators, primary screen, biochemical, NADPH fluorescence (AID 622;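 active = fluorescence slope higher than the sample average by over 3 SD, cut at about -0.22 in these data, passing the limit was not always enough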;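 note: slope of raw intensity against log time taken from 70 to 1610 s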); conditions: recombinant KvBeta, 4-cyanobenzaldehyde reduction, at 10 µM, stronger effect = higher value
[5] = molecular target: Voltage-gated potassium channel subunit beta-2 (Rattus norvegicus) (UniProt P62483); assay: KvBeta positive modulators, primary screen, biochemical, NADPH fluorescence (AID 623;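 active = NADPH fluorescence slope more negative than the mean of all samples by about 3 SD, 99.7% confidence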;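 note: fluorescence intensity change per second fitted from 20 to 320 s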); conditions: Recombinant KvBeta, NADPH fluorescence decrease slope, 10 min; at 10 µM; stronger effect = lower value
[6] = molecular target: Alpha-2C adrenergic receptor (Homo sapiens) (UniProt P18825); assay: modulators of alpha2C/GIRK thallium flux, primary screen, cell-based, HEK293 alpha2C/GIRK1/2 (AID 624;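 active = fluorescence slope after compound addition differing from the mean of all screened samples at 99.7% confidence, in either direction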;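 note: slope of fluorescence ratio to pre-addition baseline per second over 15 to 24 s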); conditions: thallium flux BTC fluorescence, at 10 µM, actives lie on both sides
[7] = inhibitors of Sendai virus-induced IRF3 signaling, primary screen, TLR/RLR signaling modifier project, cell-based, Sendai virus stimulus, luciferase, 10K MLSCN set (AID 602276;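 active = inhibition at or above 50% at 10 µM; inactive = inhibition below 50%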;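 note: firefly luciferase from ISG56 promoter only with Renilla not read in this screen; 0% = Sendai virus plus DMSO and 100% = medium plus DMSO without virus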); conditions: HEK293 RL24 IRF3 luciferase reporter, at 10 µM, stronger effect = higher value
[8] = inhibitors of poly I:C-induced TLR3 signaling, primary screen, cell-based, poly I:C stimulus, luciferase, 10K MLSCN set (AID 602277;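 active = inhibition of the reporter signal at or above 50%; inactive = inhibition below 50%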); conditions: HEK293-TLR3 RL24 IRF3 luciferase reporter, at 10 µM, stronger effect = higher value

Sequence of Voltage-gated potassium channel subunit beta-2 (Rattus norvegicus) (P62483 whole entry, looked up): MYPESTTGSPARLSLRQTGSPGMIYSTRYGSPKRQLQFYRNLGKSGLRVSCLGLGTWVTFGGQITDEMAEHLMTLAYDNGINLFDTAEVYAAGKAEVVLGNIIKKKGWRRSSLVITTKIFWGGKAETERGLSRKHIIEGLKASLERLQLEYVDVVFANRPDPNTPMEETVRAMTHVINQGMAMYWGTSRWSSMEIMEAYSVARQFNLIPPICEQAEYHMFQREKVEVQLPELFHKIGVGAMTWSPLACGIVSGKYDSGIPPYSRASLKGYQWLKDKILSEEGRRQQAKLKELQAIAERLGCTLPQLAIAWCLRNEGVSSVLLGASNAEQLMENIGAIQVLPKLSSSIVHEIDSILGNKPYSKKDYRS
Sequence of Alpha-2C adrenergic receptor (Homo sapiens) (P18825 whole entry, looked up): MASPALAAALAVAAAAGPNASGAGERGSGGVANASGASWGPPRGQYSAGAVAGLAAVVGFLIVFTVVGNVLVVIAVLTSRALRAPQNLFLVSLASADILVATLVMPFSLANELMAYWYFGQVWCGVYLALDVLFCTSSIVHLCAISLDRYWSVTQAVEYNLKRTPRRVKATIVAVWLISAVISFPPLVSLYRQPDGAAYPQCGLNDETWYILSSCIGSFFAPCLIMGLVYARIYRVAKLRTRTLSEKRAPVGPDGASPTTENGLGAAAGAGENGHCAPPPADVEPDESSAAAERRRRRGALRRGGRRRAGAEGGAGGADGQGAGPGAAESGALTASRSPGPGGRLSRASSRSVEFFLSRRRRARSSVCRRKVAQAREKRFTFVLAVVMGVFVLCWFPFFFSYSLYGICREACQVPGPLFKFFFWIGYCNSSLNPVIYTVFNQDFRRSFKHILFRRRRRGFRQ

Compound | cell count [1] | inhibition [1] | inhibition of aggregation [2] | nuclei count [2] [%] | inhibition [3] | nuclei count [3] [%] | fluorescence slope [4] | NADPH fluorescence slope [5] | slope [6] | inhibition [7] | inhibition [8]
CCOC(=O)c1c(N)nn(C(=O)C(C)C)c1-c1ccccc1 | 690 | -2.1% (inactive) | -5.4% (inactive) | 112 | 4.3% (inactive) | 109 | -0.529 (inactive) | -1.3e-05 (inactive) | 0.00581 (inactive) | -23.8% (inactive) | -5.01% (inactive)
Nc1cccc2c1C(=O)N(c1ccccc1)C2=O | 560 | 1.8% (inactive) | -6% (inactive) | 87.9 | 13.9% (inactive) | 107 | -0.0636 (active) | -2.2e-06 (inactive) | 0.00303 (inactive) | -20.4% (inactive) | -40.4% (inactive)
O=C1C/C(=C/NCc2ccccc2)C(=O)N1 | 464 | -7.4% (inactive) | 22.7% (inactive) | 67.6 | -106% (inactive) | 95.9 | -0.423 (inactive) | -2.2e-05 (inactive) | 0.0024 (inactive) | 4.55% (inactive) | 30.7% (inactive)
CC(=O)c1cc2c(cc1NC(=O)CN1CCN(C(=O)c3ccco3)CC1)OCO2 | 410 | -6.1% (inactive) | 13.3% (inactive) | 44.6 | -58.5% (inactive) | 113 | -0.548 (inactive) | -3.4e-05 (inactive) | 0.00807 (inactive) | 4.38% (inactive) | 25.7% (inactive)
Cc1ccccc1Cn1c(=O)c2c(nc3n2CCCN3Cc2ccccc2)n(C)c1=O | 348 | 7.4% (inactive) | 7.4% (inactive) | 97.8 | -25.1% (inactive) | 120 | -0.478 (inactive) | -7.4e-06 (inactive) | 0.00418 (inactive) | 22.9% (inactive) | 19.5% (inactive)
CCN1CCN(Cc2ccc(NC(=O)Nc3ccccc3)cc2)CC1 | 552 | -7.5% (inactive) | -20.2% (inactive) | 56.6 | -49.1% (inactive) | 102 | -0.605 (inactive) | -1.7e-05 (inactive) | 0.00679 (inactive) | 10.6% (inactive) | -14.4% (inactive)
O=C(CC1(O)C(=O)Nc2ccccc21)c1ccc2c(c1)OCO2 (stereo not drawn) | 484 | 4.5% (inactive) | -8.1% (inactive) | 102 | -22.5% (inactive) | 110 | -0.384 (inactive) | 2.8e-06 (inactive) | 0.00339 (inactive) | 10.1% (inactive) | 35.2% (inactive)
COC(=O)C1CCN(C(=O)CN2C(=O)NC(CCc3ccccc3)C2=O)CC1 (stereo not drawn) | 552 | -9.6% (inactive) | -7.5% (inactive) | 95.7 | -16.4% (inactive) | 110 | -0.542 (inactive) | -2.6e-05 (inactive) | 0.00516 (inactive) | -17.8% (inactive) | -13.6% (inactive)
CS(=O)(=O)NCc1ccc(C(=O)NCc2ccccc2)cc1 | 640 | 3.3% (inactive) | 0% (inactive) | 104 | -19.7% (inactive) | 109 | -0.415 (inactive) | -3.9e-05 (inactive) | 0.003 (inactive) | -0.454% (inactive) | 5.61% (inactive)
CCOC(=O)N1CCC(N2C(=O)c3ccccc3C2Nc2cccnc2)CC1 (stereo not drawn) | 592 | -4.5% (inactive) | -28.1% (inactive) | 100 | -11.7% (inactive) | 117 | -0.6 (inactive) | 4.7e-06 (inactive) | 0.00694 (inactive) | 7.61% (inactive) | -4.54% (inactive)
O=C(Cn1ncc2c(=O)oc3ccccc3c21)Nc1nc2ccccc2s1 | 313 | -0.7% (inactive) | 1.3% (inactive) | 96.3 | -282% (inactive) | 90.7 | -0.537 (inactive) | -8.1e-05 (inactive) | 0.00615 (inactive) | 15.6% (inactive) | 17% (inactive)
CC1CCCN(c2ccc(C(=O)NCc3cccs3)cn2)C1 (stereo not drawn) | 632 | -14.3% (inactive) | -22.9% (inactive) | 112 | -67.5% (inactive) | 139 | -0.614 (inactive) | -6.9e-06 (inactive) | 0.00612 (inactive) | -37.8% (inactive) | -71.3% (inactive)
CN(CC(=O)Nc1sccc1C#N)C1CCCCC1 | 723 | -7.3% (inactive) | -178% (inactive) | 7.1 | -27.2% (inactive) | 125 | -0.42 (inactive) | -1.4e-05 (inactive) | 0.00552 (inactive) | -14.2% (inactive) | 99.3% (active)
CN(C)S(=O)(=O)c1ccc(S(=O)(=O)N(Cc2ccco2)Cc2ccccc2Cl)cc1 | 478 | 4% (inactive) | 0.8% (inactive) | 98.9 | -58.4% (inactive) | 99.8 | -0.523 (inactive) | 8.8e-06 (inactive) | 0.00696 (inactive) | 4.31% (inactive) | 53.4% (active)
CCOC(=O)N1CCN(Cc2ccccc2F)CC1 | 485 | -3.8% (inactive) | 15.1% (inactive) | 91.4 | -26% (inactive) | 91.5 | -0.581 (inactive) | -2e-05 (inactive) | 0.00418 (inactive) | 12.5% (inactive) | 13.4% (inactive)
COc1ccc(NS(=O)(=O)c2coc(C(N)=O)c2)cc1Cl | 734 | -6.3% (inactive) | 24% (inactive) | 86.4 | -27.2% (inactive) | 116 | -0.605 (inactive) | 1.2e-05 (inactive) | 0.00632 (inactive) | 6.28% (inactive) | 29.4% (inactive)
CCCN(CCC)CCCNS(=O)(=O)c1ccc2c(c1)oc(=O)n2C | 377 | -2.4% (inactive) | 6.1% (inactive) | 102 | -61.9% (inactive) | 112 | -0.432 (inactive) | -9.3e-05 (inactive) | 0.00475 (inactive) | 16.6% (inactive) | 23% (inactive)
Cc1ccc(-c2nnc3c4ccccc4c(C)nn23)cc1S(=O)(=O)N1CCN(C)CC1 | 640 | 7.2% (inactive) | 3.8% (inactive) | 96.2 | 11.3% (inactive) | 81.2 | -0.592 (inactive) | -2.9e-05 (inactive) | 0.00436 (inactive) | 13.3% (inactive) | 30.7% (inactive)
c1ccc(CSCc2cn3ccsc3n2)cc1 | 664 | 1.2% (inactive) | 5.1% (inactive) | 107 | -84.7% (inactive) | 131 | -0.583 (inactive) | -4.2e-05 (inactive) | 0.00621 (inactive) | -50.3% (inactive) | -132% (inactive)
O=c1[nH]c(Nc2ccccc2)cc2ccccc12 | 526 | -14.6% (inactive) | -7.1% (inactive) | 101 | -33.7% (inactive) | 96.7 | -0.132 (inactive) | 1.3e-05 (inactive) | 0.00342 (inactive) | 7.19% (inactive) | 7.53% (inactive)
O=C(Cn1nc(Cc2cccnc2)c2ccccc2c1=O)Nc1ccc2c(c1)OCO2 | 576 | 3% (inactive) | 22.2% (inactive) | 109 | -9.3% (inactive) | 98.3 | -0.55 (inactive) | -3.9e-05 (inactive) | 0.00644 (inactive) | 10.9% (inactive) | 18.1% (inactive)
COc1ccc(S(=O)(=O)Cc2ccc(C(=O)N3CCN(c4ccccc4)CC3)o2)cc1 | 524 | -8.3% (inactive) | 5.7% (inactive) | 70.9 | -89.5% (inactive) | 133 | -0.44 (inactive) | -4.3e-05 (inactive) | 0.00594 (inactive) | -7.36% (inactive) | 26.1% (inactive)
C=CCNC(=O)c1ccc(Cl)cc1Cl | 344 | 1.6% (inactive) | -21.2% (inactive) | 87.7 | -31.6% (inactive) | 91.8 | -0.478 (inactive) | -4.6e-05 (inactive) | 0.00715 (inactive) | 0.0277% (inactive) | 23.8% (inactive)
Cc1ccc(Nc2nc(Oc3ccc(=O)[nH]n3)nc(N(C)C)n2)cc1 | 377 | 2.8% (inactive) | 13.2% (inactive) | 101 | -65.6% (inactive) | 111 | -0.498 (inactive) | -4.2e-05 (inactive) | 0.00563 (inactive) | 8.86% (inactive) | 11.8% (inactive)
O=C(CN(CC1CCCO1)C(=O)CCC(=O)Nc1ccccn1)NCC1CCCO1 (stereo not drawn) | 634 | -1.6% (inactive) | -13.7% (inactive) | 122 | -8.5% (inactive) | 122 | -0.421 (inactive) | -3e-05 (inactive) | 0.00568 (inactive) | 13.4% (inactive) | 15.3% (inactive)
CC(C)c1ccc(CNc2ccc(N3CCOCC3)cc2)cc1 | 700 | -11.3% (inactive) | -26.2% (inactive) | 117 | -54.6% (inactive) | 119 | -0.316 (inactive) | -4.8e-05 (inactive) | 0.00466 (inactive) | -21.7% (inactive) | -43.5% (inactive)
O=C(C1CCN(c2nnc(-n3cccc3)s2)CC1)N1CCN(Cc2ccc3c(c2)OCO3)CC1 | 707 | -9.2% (inactive) | -39.4% (inactive) | 115 | -56.3% (inactive) | 113 | -0.593 (inactive) | -2e-05 (inactive) | 0.00596 (inactive) | -2.25% (inactive) | -31.5% (inactive)
Clc1c(CSc2nc3ccccc3o2)nc2sccn12 | 651 | 7.3% (inactive) | 7.5% (inactive) | 99.8 | -149% (inactive) | 89.3 | -0.507 (inactive) | -4.4e-05 (inactive) | 0.00562 (inactive) | -56.6% (inactive) | -207% (inactive)
